Active and inactive are the calls of the source. Calls follow the shape of the dose curve; as a rule, active = well fitted curve in the direction sought with a large enough effect in the repeat runs; inconclusive = weak or mixed curves; inactive = flat fitted curve, though single readings scatter.
% is scaled to controls: 0 for no effect and ±100 for the full control effect.

The nature of the test: qHTS assay to test for compound auto fluorescence at 460 nm (blue) in HEK293 cell free culture (AID 720681). As to conditions: cell-free medium, autofluorescence 405/460 nm (blue); series mostly up to 91.3 µM; fluorescence, % of fluorescent control: at the top concentration. The source says: U.S. Tox21 Program National Center for Advancing Translational Sciences [NCATS] NIH Chemical Genomics Center [NCGC] U.S. Environmental Protection Agency [EPA] National Institutes of Environmental Health Sciences [NIEHS] National Toxicology Program [NTP] U.S. Food and Drug Administration [FDA] Tox21 Assay Overview: Compound auto fluorescence often interferes with screening of the compound library against various biological targets and signaling pathways. Some of these compounds may have fluorophoric properties. Such properties may interfere with the assay outputs resulting in false positives and/or negatives. To decrease such complications and ensure the compound activities are relevant in terms of biological response, the Tox21 10K compound library was screened for auto fluorescence. From the fluorophores used as reporter signals in our screening assays, the auto fluorescence equivalencies of compounds against three fluorophores have been evaluated: Triamterene, Fluorescein and Rose Bengal sodium for blue, green and red fluorescence, respectively. The fluorescence intensities were measured using Excitation/Emission wavelengths at 405/460nm, 485/535nm and 540/590nm for blue, green and red labels, respectively. This assay includes the blue fluorescence data.
Tox21 Assay Protocol Summary: 5 uL of culture medium (DMEM containing 10% FBS) per well was dispensed into black wall/clear bottom 1536-well plates using a Multidrop Combi Dispenser (ThermoFisher Scientific, Waltham, MA). After 23 nL compound or DMSO vehicle was transferred into assay plate by a pintool work station (Kalypsys, San Diego, CA), fluorescence intensities in the assay plates were measured by an Envision (PerkinElmer, Shelton, CT) plate reader using three labels for measuring blue, green and red fluorescence at […] 460, 535 and 590nm respectively.
On the technique in general: In qHTS, concentration-response curves come from the screen itself.
Take `CC(C)c1nnc2ccc(-c3ocnc3-c3cc(F)ccc3F)cn12`: the “fluorescence, % of fluorescent control” value was 0.16% (inactive). Still for that read-out and setting: in the case of `CC(Cl)C(Cl)Cl` (stereo not given) it was -0.0104% (inactive); in that of `COCc1c(C(C)C)nc(C(C)C)c(/C=C/[C@@H](O)C[C@@H](O)CC(=O)O)c1-c1ccc(F)cc1`, -0.1% [at 46 µM] (inactive).

Regarding `O=C(N[C@@H](c1ccccc1)[C@@H]1CCCCN1)c1cccc(C(F)(F)F)c1Cl`, the “fluorescence, % of fluorescent control” value is -0.126% (inactive).

For `CCC(C(=O)OCCN(CC)CC)c1ccccc1` (stereo not given), the “fluorescence, % of fluorescent control” value was 0.052% [at 46 µM] (inactive). Turning to `COCC(O)CO` (stereo not given), the “fluorescence, % of fluorescent control” value was -0.0144% [at 95.7 µM] (inactive). For `CC(C)=CC=O`, the “fluorescence, % of fluorescent control” value was 0.0888% [at 95.7 µM] (inactive).

On to `CC(=O)Nc1ccc(N)cc1`, for which the “fluorescence, % of fluorescent control” value was -0.0241% [at 95.7 µM] (inactive).

On to `CO/N=C1\CN(c2nc3c(cc2F)c(=O)c(C(=O)O)cn3C2CC2)CC1CN` (stereo not given), for which the “fluorescence, % of fluorescent control” value is 0.111% [at 46 µM] (inactive). In the case of `CC1(C)O[C@@H]2C[C@H]3[C@@H]4CCC5=CC(=O)C=C[C@]5(C)[C@H]4[C@@H](O)C[C@]3(C)[C@]2(C(=O)CO)O1`, the “fluorescence, % of fluorescent control” value is -0.0202% [at 46 µM] (inactive). `Cc1oncc1C(=O)Nc1ccc(C(F)(F)F)cc1`: the Potency entry is “inactive”. As for `O=[N+]([O-])c1cccc(S(=O)(=O)NCCNS(=O)(=O)c2cccc([N+](=O)[O-])c2)c1`, the “fluorescence, % of fluorescent control” value is -0.102% [at 46 µM] (inactive). Still for that read-out and setting: in the case of `COC(=O)[C@@H]1CC2=CC(=O)CC[C@]2(C)[C@@]23O[C@@H]2C[C@@]2(C)[C@@H](CC[C@@]24CCC(=O)O4)[C@H]13` it was 0.0182% [at 46 µM] (inactive); in that of `C=CCOC(=O)/C=C\C(=O)OCC=C`, 0.0154% [at 95.7 µM] (inactive); in that of `CN(C(=O)C(Cl)Cl)c1ccc(OC(=O)c2ccco2)cc1`, 0.148% [at 46 µM] (inactive). Regarding `O=C(O)c1cccc(O)c1`, the “fluorescence, % of fluorescent control” value was 0.0907% (inactive). As to `O=C(CCCN1CCC(O)(c2ccc(Br)cc2)CC1)c1ccc(F)cc1`, the fluorescence, % of fluorescent control was 0.0856% [at 18.6 µM] (inactive). With `CNCCCC1c2ccccc2C=Cc2ccccc21`, the fluorescence, % of fluorescent control is 0.01% [at 18.6 µM] (inactive). The same measure, in the same setting: in the case of `O=C(N/N=C/c1ccc([N+](=O)[O-])o1)c1ccc(O)cc1` it was -0.307% [at 18.6 µM] (inactive); in that of `CC(=O)CC(c1ccc([N+](=O)[O-])cc1)c1c(O)c2ccccc2oc1=O` (stereo not given), -0.0081% [at 18.6 µM] (inactive). On the same count and under the same terms, then `CC1CN(c2cc3c(cc2F)c(=O)c(C(=O)O)cn3-c2ccc(F)cc2F)CCN1` (stereo not given), with 0.229% [at 46 µM] (inactive). The same measure, in the same setting: then `CCOC(=O)C(C)Oc1ccc(Oc2nc3ccc(Cl)cc3o2)cc1` (stereo not given), with 0.236% (inactive); and `Cc1cc(C(=C2C=CC(=Nc3ccc(S(=O)(=O)O)cc3S(=O)(=O)O)C=C2)c2ccc(Nc3ccc(S(=O)(=O)O)cc3)cc2)ccc1N`, with 1.06% (inactive). With `CCC(=O)OC/C=C/c1ccccc1`, the “fluorescence, % of fluorescent control” value was -0.023% (inactive). For the compound `Cc1occc1C(=O)Nc1ccc(C(=O)N2CCC(F)(F)/C(=C\C(=O)N3CCC(N4CCCCC4)CC3)c3ccccc32)cc1`, the “fluorescence, % of fluorescent control” value was 0.0639% [at 46 µM] (inactive). For `CCNC(=O)N1CCN(CCCC(c2ccc(F)cc2)c2ccc(F)cc2)CC1`, the “fluorescence, % of fluorescent control” value is 0.0284% [at 46 µM] (inactive).

As for `Cc1ccccc1N1C(=O)c2cc(S(N)(=O)=O)c(Cl)cc2NC1C` (stereo not given), the Potency entry is “inactive”. `CO[C@H]1C=CO[C@@]2(C)Oc3c(C)c(O)c4c(O)c(c5c(c4c3C2=O)=NC2(CCN(CC(C)C)CC2)N=5)NC(=O)/C(C)=C\C=C/[C@H](C)[C@H](O)[C@@H](C)[C@@H](O)[C@@H](C)[C@H](OC(C)=O)[C@@H]1C`: the Potency result was “inactive”. `CCCCCC=CCC=CCCCCCCCC(=O)OCC`: the “fluorescence, % of fluorescent control” value was -0.0216% [at 46 µM] (inactive). Consider `CC(C)(C)C(=O)C(Oc1ccc(Cl)cc1)n1ccnc1` (stereo not given), for which the “fluorescence, % of fluorescent control” value is -0.13% [at 46 µM] (inactive).

For the compound `NC(=O)N(O)[C@@H]1COc2cc(OCc3ccccc3)ccc21`, the “fluorescence, % of fluorescent control” value is 1.12% (inactive). With `CO[C@H]1O[C@H](CO)[C@@H](O)[C@H](O)[C@H]1O`, the “fluorescence, % of fluorescent control” value was -0.0669% (inactive). Take `CCCCC/C(=C\c1ccccc1)CO`: the “fluorescence, % of fluorescent control” value was -0.0075% [at 95.7 µM] (inactive). Take `CCOC(=O)OCC`: the “fluorescence, % of fluorescent control” value is 0.0208% [at 95.7 µM] (inactive). On to `c1cnc2c(n1)CCCC2`, for which the “fluorescence, % of fluorescent control” value is 0.12% (inactive). Still for that read-out and setting: then `Nc1nc(Cl)nc2c1ncn2[C@@H]1O[C@H](CO)[C@@H](O)[C@@H]1F`, with -0.0096% [at 46 µM] (inactive); and `NC(=O)Cn1c(=O)cc(CCN2CCN(c3nccc4sccc34)CC2)c2ccc(F)cc21`, with -0.0131% (inactive). As to `COC(=O)Nc1nc2ccc(C(=O)c3cccs3)cc2[nH]1`, the “fluorescence, % of fluorescent control” value was 0.242% [at 46 µM] (inactive). With `Nc1ccc(S(=O)(=O)O)cc1`, the “fluorescence, % of fluorescent control” value was 0.0757% (inactive). Take `O=C(O)c1snc(Cl)c1Cl`: the “fluorescence, % of fluorescent control” value is -0.0734% (inactive).

(Values after PubChem BioAssay (Tox21).)
